Rows were chosen to be rich in hits. Some 9.4% of all compounds tested hit in one or more screens of this group.
AMA1 RON2 block: AMA1-RON2 (P. falciparum) interaction inhibition; AlphaScreen AMA1-biotinylated RON2 peptide binding; Potency, µM (doses to about 58.2 µM), without a hit: at the top dose activity change, negative = inhibition, actives largely listed as inhibitors; 360,000 compounds, 0.2% hits; AID 720542;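 note: 0% = vehicle wells and -100% = peptide control; nearly all actives have a fitted effect of over 45% in size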
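AMA1 (3D7) with his tag at 25 nM final met compounds first, then biotinylated RON2 peptide at 25 nM; detection used donor plus acceptor beads, 10 µg/mL apiece, read by AlphaScreen after 30 min at room temperature.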
Pf growth 48h: P. falciparum growth inhibition at 48 hours (one generation). P. falciparum luciferase growth in erythrocytes, 48 h. Potency, µM (highest dose often 28.7 µM), for inactives: top-dose activity change, negative = inhibition, most hits filed as inhibitors. 310,000 compounds, 5.9% hits; note: % is set by controls: 0 for no effect and ±100 for the full control effect
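Parasite viability was followed by luminescence of a genomically integrated firefly luciferase. Cultures held 0.1% parasitemia at 2% hematocrit (final), incubated under 5% CO2 at 37 C.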
Pf growth 96h: inhibits malaria parasite growth, 96 h | P. falciparum luciferase reporter growth, 96 h | Potency, µM (doses to about 28.7 µM), for the others: at the top dose activity change, negative = inhibition, usual class: inhibitors | 320,000 compounds, 6.9% hits | AID 504834; note: % is set by controls: 0 for no effect and ±100 for the full control effect
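Luminescence readout: decreased luciferase signal marks inhibited growth of reporter-expressing P. falciparum in infected red cells (2% hematocrit, 0.05% parasitemia final), exposed to compound two generations (96 h, 37 C, 5% CO2).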
SARS PLP yeast: inhibitors of SARS-CoV papain-like protease in yeast. Potency, µM (top dose mostly 32.9 µM), inactives show top-dose activity, positive = growth rescue, usual class: activators. S. cerevisiae expressing SARS-CoV PLpro, growth rescue. 330,000 compounds, 0.19% hits; calls by dose curve; note: 0% is about no effect; nearly all actives have a fitted effect of over 55% in size
Active calls of the source: *; [ ] = another dose, or the depositor's remark. Unless noted, calls come from the whole dose curve; as a rule, active = well fitted curve in the direction sought with a large enough effect; inconclusive = small, poorly fitted or top-dose-only effect, or another doubt; inactive = no such curve, though single readings can be large; an effect the other way counts as inactive or inconclusive. Potency is the fitted concentration of half-maximal effect.

What do the screens show for `COCCCNC(=S)NNC(=O)c1cc(-c2ccncc2)nc2ccccc12`?
AMA1 RON2 block: 96%; Pf growth 48h: 20%; Pf growth 96h: -6%; SARS PLP yeast: 0%

How did CCCC(C)C(=O)Nc1ccc(S(N)(=O)=O)cc1 (stereo unspecified) do in these assays?
AMA1 RON2 block: 5%; Pf growth 48h: -3%; Pf growth 96h: -1%; SARS PLP yeast: 0%

How did COc1cc(SC)ccc1C(=O)NCCOc1ccc(F)cc1 do in these assays?
AMA1 RON2 block: -2%; Pf growth 48h: 98%; Pf growth 96h: -2%; SARS PLP yeast: -9%

Results for Nc1cc(Nc2ccc(Br)cc2)nc(N)n1 ?
AMA1 RON2 block: 16%; Pf growth 48h: inconclusive; Pf growth 96h: 10µM*; SARS PLP yeast: -2%

How did COc1ccc(-n2cc(-c3ccccc3)[n+]3c2CCCCC3)cc1 do in these assays?
AMA1 RON2 block: -17%; Pf growth 48h: 1µM*; Pf growth 96h: 0.93µM*; SARS PLP yeast: 2%

Results for CCC(C)Nc1nc(N)c([N+](=O)[O-])c(Nc2cc(OC)ccc2OC)n1 (stereo unspecified) ?
AMA1 RON2 block: inconclusive; Pf growth 48h: inconclusive; Pf growth 96h: inconclusive; SARS PLP yeast: -2%

How did CCN(CC)S(=O)(=O)c1cccc(NC(=O)CNc2cccc(S(=O)(=O)N3CCCC3)c2)c1 do in these assays?
AMA1 RON2 block: -5%; Pf growth 48h: inconclusive; Pf growth 96h: inconclusive; SARS PLP yeast: -4%

What do the screens show for `CCOc1ccccc1NC(=O)c1cccc(S(=O)(=O)N(Cc2ccccc2)c2ccccc2OC)c1`?
AMA1 RON2 block: -8%; Pf growth 48h: 0%; Pf growth 96h: 2.6µM*; SARS PLP yeast: 16%

How did COc1ccc(-c2nn(-c3ccccc3)cc2CNCc2cccnc2)c(F)c1 do in these assays?
AMA1 RON2 block: -16%; Pf growth 48h: inconclusive; Pf growth 96h: 0%; SARS PLP yeast: -1%

What do the screens show for `CCOc1ccccc1-n1c(SCC(=O)N(C(C)C)C(C)C)nnc1-c1cccnc1`?
AMA1 RON2 block: 0%; Pf growth 48h: -27%; SARS PLP yeast: -2%

What do the screens show for `CCn1c(SC)nnc1C1CCN(S(=O)(=O)c2ccc(OC)cc2)CC1`?
AMA1 RON2 block: -14%; Pf growth 48h: 4%; Pf growth 96h: -26%; SARS PLP yeast: 3%

How did Cc1ccccc1N1CCN(C(=S)c2ccc(-c3ccc([N+](=O)[O-])cc3)o2)CC1 do in these assays?
AMA1 RON2 block: inconclusive; Pf growth 48h: 0%; Pf growth 96h: 0%; SARS PLP yeast: 1%

Results for COc1ccc(N2CC(C(=O)N[C@H](C(=O)NC3CCCC3)C(C)C)CC2=O)cc1 (stereo partly specified) ?
AMA1 RON2 block: 25%; Pf growth 48h: -1%; Pf growth 96h: 36%; SARS PLP yeast: 2%

How did c1ccc2c(c1)OCC(c1csc3ncnc(N4CCCC4)c13)O2 (stereo unspecified) do in these assays?
AMA1 RON2 block: -6%; Pf growth 96h: 9.3µM*; SARS PLP yeast: -6%

How did C#CCOCCOCCOCCNc1nc(N2CCN(C(=O)CCCCCCCCCCNC(=O)Cn3cc(CCCCCN)nn3)CC2)nc(N2CCN(C(=O)CCCCCCCCCCNC(=O)[C@@H]([C@H](C)O)n3cc(C)nn3)CC2)n1 do in these assays?
AMA1 RON2 block: -13%; Pf growth 48h: 0.33µM*; Pf growth 96h: 0.52µM*; SARS PLP yeast: -5%

Results for Cc1cccc(COCC(CC(C)C)N2CCN(C(=O)c3ccc(C(C)(C)C)cc3)CCC2=O)c1 (stereo unspecified) ?
AMA1 RON2 block: -7%; Pf growth 48h: 7.4µM*; Pf growth 96h: inconclusive; SARS PLP yeast: -8%

What do the screens show for `COc1ccccc1C(=O)N/C(=C\c1ccccc1)C(=O)NC(C)C(=O)O` (stereo unspecified)?
AMA1 RON2 block: 6%; Pf growth 48h: 21%; Pf growth 96h: 9.3µM*; SARS PLP yeast: 0%

What do the screens show for `Cc1nc(Nc2ccc(S(N)(=O)=O)cc2)sc1-c1ccccc1`?
AMA1 RON2 block: -25%; Pf growth 48h: 20%; Pf growth 96h: 32%; SARS PLP yeast: 1%

How did CC(=O)c1c(C)[nH]c(C2=NNC(=NC(C)(C)C)SC2)c1C do in these assays?
AMA1 RON2 block: 25%; Pf growth 48h: 0%; Pf growth 96h: 2.6µM*; SARS PLP yeast: -7%

How did O=C(O)COCCN1CCN([C@@H](c2ccccc2)c2ccc(Cl)cc2)CC1 do in these assays?
Pf growth 48h: inconclusive; Pf growth 96h: 4.1µM*

How did CC(C)(C)c1ccc(-c2nnc(SCC(=O)O)n2N)cc1 do in these assays?
AMA1 RON2 block: -14%; Pf growth 48h: 5%; Pf growth 96h: -11%; SARS PLP yeast: 3%

What do the screens show for `COC(=O)C1=CN(Cc2ccccc2)C=C(C(=O)OC)C1c1ccc(OC)c(OC)c1`?
AMA1 RON2 block: -2%; Pf growth 48h: inconclusive; Pf growth 96h: 0%; SARS PLP yeast: 2%

Results for C[C@@H]1CN=C2N(CCNC(=O)CCC3CCCCC3)[C@H](Cc3ccc(O)cc3)CN21 ?
AMA1 RON2 block: -2%; Pf growth 48h: 5%; Pf growth 96h: 13µM*; SARS PLP yeast: 23%

Results for COc1ccc(C)cc1NC(=O)C(Sc1nnc(-c2ccncc2)n1-c1ccc(Cl)cc1)c1ccccc1 (stereo unspecified) ?
AMA1 RON2 block: -30%; Pf growth 48h: inconclusive; Pf growth 96h: 10µM*; SARS PLP yeast: -2%

What do the screens show for `Cc1cc(C(=O)c2ccccc2)c(NC(=O)CN2CCOCC2)s1`?
AMA1 RON2 block: 5%; Pf growth 48h: 12%; Pf growth 96h: 30%

What do the screens show for `CC1(c2nnc(-c3ccncc3)o2)CC(c2ccc(Cl)cc2)=NO1` (stereo unspecified)?
AMA1 RON2 block: -3%

What do the screens show for `COc1ccc(Cl)c(N2CCN(CCCNC(=O)Nc3ccc(C)cc3)CC2)c1`?
AMA1 RON2 block: -2%; Pf growth 48h: 13µM*; SARS PLP yeast: 0%

How did COCCNC(=O)c1c[nH]c2ccc(S(=O)(=O)N3CCc4ccccc43)cc2c1=O do in these assays?
AMA1 RON2 block: 7%; Pf growth 48h: inconclusive; Pf growth 96h: -28%; SARS PLP yeast: 2%

How did Cc1nc(-c2ccc(F)cc2)c(CC(=O)Nc2ccc(C)c(S(=O)(=O)N3CCOCC3)c2)s1 do in these assays?
AMA1 RON2 block: 13%; Pf growth 48h: 8.3µM*; Pf growth 96h: 9.3µM*; SARS PLP yeast: 0%

What do the screens show for `Cc1cccc(C(=O)c2c(N)sc3c2CCCC3)c1`?
AMA1 RON2 block: -6%; Pf growth 48h: inconclusive; Pf growth 96h: 15µM*; SARS PLP yeast: -37%

Results for COc1cccc(N=C2SC(C(=O)Nc3ccc(F)cc3)CC(=O)N2C)c1 (stereo unspecified) ?
AMA1 RON2 block: -2%; Pf growth 48h: inconclusive; Pf growth 96h: -26%; SARS PLP yeast: -5%

What do the screens show for `COCCNC(=O)C1(C)CCN(C(=O)c2ccc3c(c2)C(C)(C)CCC3(C)C)C1` (stereo unspecified)?
AMA1 RON2 block: 8%

Results for CN(C(=O)COC(=O)CCC(=O)c1ccccc1)c1c(N)n(Cc2ccccc2)c(=O)[nH]c1=O ?
AMA1 RON2 block: 3%; Pf growth 48h: 16%; Pf growth 96h: 32%

What do the screens show for `COc1ccc(/C=C/C2=CC(C)(C)NC(=S)N2)cc1`?
AMA1 RON2 block: 35%; Pf growth 48h: inconclusive; Pf growth 96h: 9.3µM*; SARS PLP yeast: 1%

How did CCN(CC)c1ccc(S(=O)(=O)N2CCOCC2)cc1NC(=O)CN1C(=O)NC2(CCC(C)CC2)C1=O (stereo unspecified) do in these assays?
AMA1 RON2 block: -3%; Pf growth 48h: inconclusive; Pf growth 96h: 13µM*; SARS PLP yeast: -2%

Screens as filed in PubChem.
